For 30 molecules, growth results are on record in PubChem BioAssay (NCI).

Several values for one entry are separate records, joined by “and”; a condition that tells them apart may be missing. Equal values may be shown once. The panel holds about 83,000 compounds, 20% with a hit somewhere; the sample as a whole holds those more often.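 The test compound was applied at a single concentration to cells in 96-well plates for 48 hours, and percent growth was recorded.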 Activity calls are given as the source filed them. The calls were made as follows: active = growth percent below 10; inactive = the rest.

In this test the test system is MDA-MB-468 breast. The experiment in a line: NCI-60 one-dose screen, 48 h (100 = growth as untreated, 0 = no growth, -100 = all killed). The conditions noted are these: 10 µM unless noted.
On to `C/C=C(/C)C(=O)OC1C=C(CO)C(=O)C(OC(=O)C(C)(O)C(C)Cl)C1C(C)C` (stereo not given), for which the growth is -51.9% (active).

For the molecule `Cc1ccc(S(=O)(=O)n2cc(C(=O)C(=O)Nc3ccncc3)c3ccccc32)cc1`, the growth is 1.96% (active).

Consider `C/C(=C(/c1ccccc1)c1ccc(N2C(=O)c3cccc4c(N5CCN(C)CC5)ccc(c34)C2=O)cc1)c1ccccc1`, for which the growth was 42.5% (inactive).

Turning to `Cc1cc2nc3c(=O)[nH]c(=O)nc-3n(CC=O)c2cc1C`, the growth is 95.8% (inactive).

Take `C=C1CCC2C3(C)COC(c4c(OC)cccc4OC)OC3CCC2(C)C1C/C=C1/C(=O)OCC1O` (stereo not given): the growth was 20.2% (inactive).

`COc1ccncc1C#Cc1cncc(C(=O)Nc2ccc(CN3CCN(C)CC3)c(C(F)(F)F)c2)c1`: the growth is 73.1% (inactive).

As for `O=C1Nc2ccccc2C1=NC1CCCCC1`, the growth is 102% (inactive).

As for `Cc1ccc(S(=O)(=O)N/N=C/C2(c3ccccc3)CC2)cc1`, the growth is 95.8% (inactive).

With `O=C1Nc2c(ccc(Cl)c2Cl)/C1=C/c1ccc(F)cc1`, the growth is 51.9% (inactive).

For `O=C(Nc1ccc(Cl)cc1)c1cc2ccccc2cc1O`, the growth is 21.4% (inactive) and -6.92% (active).

As for `O=C1NC(=O)c2ncccc21`, the growth was 93.8% (inactive).

Turning to `O=C1CC(=O)OC(c2ccc([N+](=O)[O-])cc2)O1`, the growth is -49.7% (active).

On to `CCN(CC)c1ccc(/C=N/NC(=O)CSc2nc3ccccc3c(=O)n2Cc2ccc(S(N)(=O)=O)cc2)c(O)c1`, for which the growth is -11% (active).

Turning to `O=S(=O)(NCCNc1cc(-c2cn(-c3ccccc3)nc2-c2cccc(O)c2)ccn1)c1ccc(C(F)(F)F)cc1`, the growth was 21.6% (inactive).

For `Cc1cc2nc(-c3ccccc3)c(-c3ccccc3)nc2cc1C`, the growth is 106% (inactive).

In the case of `O=C1/C(=C/c2ccccc2)CN(C(=O)C(Cl)Cl)C/C1=C\c1ccccc1`, the growth was -32.8% (active).

Regarding `CCN1CCN(c2ccc(Nc3ncc4ccc5ncn(C(C)C)c5c4n3)nc2)CC1`, the growth is -41.3% (active).

As to `O=C(C1CCC1)N1N=C(c2ccc(-n3ccc(C(F)(F)F)n3)cc2)CC1c1ccc[nH]1` (stereo not given), the growth was 106% (inactive).

`COc1ccc(-c2nn(C(=O)NCCN(C)C)cc2-c2ccncc2)cc1Cl`: the growth was 4.11% (active).

`Nc1ccc(C2=CC(c3ccc(Cl)cc3)N3C=CSC3=N2)cc1` (stereo not given): the growth is -77.1% (active).

On to `CCN(CC)CCC(C(=O)O)(c1ccccc1)c1ccccc1`, for which the growth was 120% (inactive).

For `Cc1cc(Cc2cc(C)c(O)c(C)c2)cc(C)c1O`, the growth is -0.94% (active).

Regarding `Cc1ccc(NC(=O)c2sc3nc(C)c(Br)c(C)c3c2N)cc1`, the growth is 66.6% (inactive).

On to `O=C(Nc1ccncc1)C(=O)c1cn(S(=O)(=O)c2ccc(Br)cc2)c2ccccc12`, for which the growth was 6.9% (active).

`COC(=O)c1c2c(c(C)[n+]([O-])c1C)C(=O)C(NCc1ccc(O)cc1)=CC2=O`: the growth was -44.2% (active).

In the case of `CCCCCCCCCCCCCCn1c2ccccc2c2c3c(c4c5cc(OC)ccc5oc4c21)C(=O)NC3=O`, the growth was 106% (inactive).

Consider `COc1cc(/C=C/C(=O)c2cc(OC)c(OC)c(OC)c2)ccc1OCc1ccccc1`, for which the growth was 21.5% (inactive).

For `C=C[C@]1(C)C=C2C(=O)[C@@]3(O)OC(=O)[C@@]4(CCCC(C)(C)[C@H]34)[C@@]2(O)CC1`, the growth is -84.4% (active).

Turning to `Nc1nc(N)c2nc3c(nc2n1)CCCCCCCCCC3`, the growth is 58.1% (inactive).

For the molecule `Cc1c(C(=O)NO)sc2ncnc(Nc3ccc(NC(=S)Nc4ccccc4)cc3)c12`, the growth was 104% (inactive).
